From PubChem BioAssay (NCI) come the findings set out here.

Test systems include DU-145 prostate; K-562 leukemia; MALME-3M melanoma; MDA-MB-231 breast; RXF 393 renal; SF-268 CNS; SF-295 CNS; SF-539 CNS; UACC-257 melanoma; M14 melanoma; HCT-15 colon; HT29 colon; SNB-75 CNS; SNB-19 CNS; U251 CNS; PC-3 prostate; SK-MEL-5 melanoma; UACC-62 melanoma; LOX IMVI melanoma; SK-MEL-28 melanoma.
Common to all, as to assay: NCI-60 one-dose screen, 48 h (100 = growth as untreated, 0 = no growth, -100 = all killed)
What all share (conditions): 10 µM unless noted

This is part of a sample that, as a whole, favours compounds with a hit. Of some 83,000 tested, about 20% had one in any assay.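 Assay: single dose, 48 h. Readout: percent growth (0 = no net growth; negative = cell death). Active: <10.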 Unmarked numbers belong to inactive results. Active and inactive are the calls of the source.

For the compound `Clc1ccc2c(NCCNC34CC5CC(CC(C5)C3)C4)ccnc2c1`, the growth with DU-145 prostate is -42.7% (active); in the assay on K-562 leukemia, 2.05% (active); in the assay with MALME-3M melanoma it was -80.4% (active); with MDA-MB-231 breast it was -72.1% (active); in the assay with RXF 393 renal, -86.4% (active); in the assay with SF-268 CNS, -62.2% (active). Also, the growth in the assay with SF-295 CNS is -90.9% (active); in the assay with SF-539 CNS, -89.7% (active); with UACC-257 melanoma, -66.3% (active); in the assay on M14 melanoma it was -83.5% (active); with HCT-15 colon it was -82% (active); in the assay with HT29 colon it was -50.8% (active). Also, the growth with SNB-75 CNS is -74.9% (active); with SNB-19 CNS, -54.2% (active); in the assay on U251 CNS, -61.8% (active); with PC-3 prostate, -5.27% (active); in the assay on SK-MEL-5 melanoma, -96% (active); with UACC-62 melanoma it was -89.9% (active). Moreover, the growth in the assay on LOX IMVI melanoma is -91.5% (active); in the assay on SK-MEL-28 melanoma it was -93.5% (active).

Take `COc1ccc(C(=O)/C=C/c2ccc3c(c2)OCCO3)cc1S(N)(=O)=O`: the growth in the assay on DU-145 prostate was 44.7%; in the assay with K-562 leukemia it was 16.7%; in the assay with MALME-3M melanoma, 88.3%; in the assay with MDA-MB-231 breast it was 86.5%; in the assay on RXF 393 renal, 88.5%; in the assay on SF-268 CNS, 111%. Further, the growth with SF-295 CNS was 79.5%; in the assay on SF-539 CNS, 44.9%; with UACC-257 melanoma, 77.9%; in the assay with M14 melanoma it was 89.7%; in the assay on HCT-15 colon, 41.9%; with HT29 colon, 33.4%. Besides, the growth with SNB-75 CNS was 82.5%; in the assay with SNB-19 CNS, 51.4%; in the assay with U251 CNS it was 12.2%; in the assay with PC-3 prostate, 103%; in the assay on SK-MEL-5 melanoma it was 99.8%; with UACC-62 melanoma, 87.9%. Further, the growth in the assay on LOX IMVI melanoma was 23.7%; in the assay with SK-MEL-28 melanoma, 101%.

`CCCCCCCCCCCCCCCCCC(=O)Nc1ccc(OC)cc1`: the growth in the assay with DU-145 prostate was 112%; with K-562 leukemia it was 92%; in the assay on MALME-3M melanoma, 97.7%; in the assay with MDA-MB-231 breast it was 99.9%; with RXF 393 renal, 115%; in the assay with SF-268 CNS, 108%. Also, the growth with SF-295 CNS was 106%; in the assay on SF-539 CNS, 97.3%; in the assay with UACC-257 melanoma, 102%; in the assay with M14 melanoma it was 105%; with HCT-15 colon, 99.1%; in the assay with HT29 colon, 104%. Moreover, the growth in the assay on SNB-75 CNS was 144%; with SNB-19 CNS, 96.2%; in the assay on U251 CNS it was 102%; with PC-3 prostate, 93.3%; with SK-MEL-5 melanoma it was 102%; in the assay on UACC-62 melanoma, 97.5%. The growth with LOX IMVI melanoma is 95.9%; in the assay on SK-MEL-28 melanoma, 110%.

Turning to `COc1ccc2[nH]c(O)c(N=Nc3nc(-c4ccc(Br)cc4)cs3)c2c1`, the growth in the assay on DU-145 prostate was 16%; in the assay with K-562 leukemia it was 17.9%; with MALME-3M melanoma, -36.3% (active); in the assay on MDA-MB-231 breast it was 35.7%; with RXF 393 renal, -64.2% (active); in the assay on SF-268 CNS, 30.5%. In addition, the growth in the assay on SF-295 CNS is 9.66% (active); in the assay with SF-539 CNS it was -68.4% (active); with UACC-257 melanoma, 30.3%; with M14 melanoma it was 14.4%; in the assay with HCT-15 colon, 2.5% (active); in the assay with HT29 colon it was 12.8%. Further, the growth in the assay on SNB-75 CNS is -41.4% (active); in the assay with SNB-19 CNS, 36.4%; in the assay on U251 CNS, -39.5% (active); in the assay on PC-3 prostate it was 21%; in the assay on SK-MEL-5 melanoma it was 35.1%; with UACC-62 melanoma, 18.7%. Besides, the figures for the growth in the assay on LOX IMVI melanoma and with SK-MEL-28 melanoma were 4.53% (active) and 15.4%, respectively.

`Cc1ccc(C2CC(c3ccc(NC(=O)Nc4ccccc4)cc3)=NN2c2ccc(S(C)(=O)=O)cc2)cc1` (stereo not given): the growth was 3.25% (active) in the assay with DU-145 prostate; 13.1% with K-562 leukemia; -25.1% (active) in the assay on MALME-3M melanoma; -70.1% (active) in the assay on MDA-MB-231 breast; -78.9% (active) with RXF 393 renal; 9.34% (active) in the assay with SF-268 CNS. Also, the growth in the assay on SF-295 CNS is -20.3% (active); in the assay with SF-539 CNS, -97% (active); in the assay on UACC-257 melanoma, 34.3%; with M14 melanoma, -44.8% (active); with HCT-15 colon, -84.4% (active); with HT29 colon, -55.7% (active). The growth is 56.9% in the assay on SNB-75 CNS; 4.8% (active) in the assay with SNB-19 CNS; -63.5% (active) with U251 CNS; 1.02% (active) in the assay with PC-3 prostate; -99.9% (active) in the assay with SK-MEL-5 melanoma; -80.3% (active) in the assay on UACC-62 melanoma. In addition, the growth in the assay with LOX IMVI melanoma is -100% (active); with SK-MEL-28 melanoma it was -89.4% (active).

For `CCOC(=O)c1ccc(NC(=S)NC(=O)c2cccc(NC(=O)c3ccc(C)cc3)c2)cc1`, the growth in the assay on DU-145 prostate was 105%; in the assay with K-562 leukemia, 76.3%; with MALME-3M melanoma it was 71.9%; with MDA-MB-231 breast, 39.1%; in the assay on RXF 393 renal, 66.9%; in the assay on SF-268 CNS, 102%. Besides, the growth in the assay with SF-295 CNS was 90.9%; in the assay on SF-539 CNS, 44.9%; in the assay on UACC-257 melanoma, 78.6%; in the assay with M14 melanoma, 80.7%; in the assay on HCT-15 colon, 75.3%; in the assay with HT29 colon it was 82.5%. Besides, the growth was 73% with SNB-75 CNS; 49.4% with SNB-19 CNS; 2.07% (active) with U251 CNS; 77.5% in the assay with PC-3 prostate; 85.8% with SK-MEL-5 melanoma; 74.9% in the assay with UACC-62 melanoma. In addition, the results for the growth in the assay on LOX IMVI melanoma and in the assay with SK-MEL-28 melanoma were 51.9% and 85.2%, respectively.

Regarding `Cn1cc(-c2cc(N)n3nc(-c4c[nH]c5ccc(F)cc45)cc3n2)c2cccnc21`, the growth in the assay on DU-145 prostate was -75.7% (active); in the assay with K-562 leukemia, -32% (active); in the assay on MALME-3M melanoma, -93% (active); in the assay on MDA-MB-231 breast, -85.9% (active); in the assay on RXF 393 renal, -81.2% (active); with SF-268 CNS, -27% (active). Further, the growth in the assay with SF-295 CNS is -93.9% (active); with SF-539 CNS, -96.3% (active); with UACC-257 melanoma, -87.3% (active); in the assay with M14 melanoma, -89.5% (active); in the assay on HCT-15 colon it was -52.3% (active); with HT29 colon, -70.1% (active). Also, the growth in the assay on SNB-75 CNS was -48.5% (active); in the assay with SNB-19 CNS, -24.8% (active); with U251 CNS, -84.7% (active); in the assay on PC-3 prostate, -45.3% (active); with SK-MEL-5 melanoma it was -98.4% (active); with UACC-62 melanoma, -93.6% (active). For the same compound, the figures for the growth with LOX IMVI melanoma and in the assay on SK-MEL-28 melanoma were -97.9% (active) and -92.6% (active), respectively.

On to `COc1ccc(NC(=O)Cn2c(/C=C/c3cccc(Br)c3)nc3ccccc3c2=O)cc1`, for which the growth in the assay with DU-145 prostate was 79.1%; in the assay on K-562 leukemia, 86.3%; in the assay with MALME-3M melanoma, 48.7%; in the assay with MDA-MB-231 breast, -38.4% (active); in the assay with RXF 393 renal, -16.3% (active); with SF-268 CNS it was 65.2%. Moreover, the growth in the assay on SF-295 CNS is 48.9%; in the assay on SF-539 CNS it was -23.4% (active); with UACC-257 melanoma, 71.1%; in the assay on M14 melanoma, 50.2%; with HCT-15 colon, 70.9%; with HT29 colon it was 51.9%. Also, the growth in the assay with SNB-75 CNS is -29.7% (active); in the assay with SNB-19 CNS, 49.3%; in the assay with U251 CNS, -1.66% (active); in the assay with PC-3 prostate it was 79.3%; in the assay on SK-MEL-5 melanoma, 78.5%; in the assay on UACC-62 melanoma, 68.4%. Moreover, the values for the growth in the assay with LOX IMVI melanoma and in the assay on SK-MEL-28 melanoma were 28.8% and 70.2%, respectively.
